Data published in PubChem BioAssay AID1508622 (National Center for Advancing Translational Sciences (NCATS), 2021).
Unmarked numbers belong to inactive results. The source made the active and inactive calls. The call rests on the fitted dose curve; in most records, active means well fitted activation curve with a large enough effect; inconclusive means small, poorly fitted or top-dose-only effect; inactive means no such curve, though single readings can be large or run the other way.

Test: Confirmatory qHTS for Identification of Small Molecule Activators of Huntingtin-Antisense Promoter Activity
Conditions: HEK293 HTT-AS promoter firefly luciferase reporter, 24 h; series mostly up to 57.5 µM; activity change, positive = activation: at the top concentration
Procedure, shortened: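 Plated reporter HEK293 cells (24 h) received library compounds at up to 57.5 uM final or 50 uM PTC124, incubated 24 h at 37C; firefly luciferase luminescence was then recorded with Dual-Glo reagent.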
Potency means the concentration at half of the fitted maximal effect.

Compound	activity change, positive = activation [%]	Potency
CCCc1ccc(C2Sc3ccccc3NC3=C2C(=O)c2ccccc23)cc1 (centres undefined)	-72.4	–
CN(CC(=O)Nc1ccc(OC(F)(F)F)cc1)S(=O)(=O)c1ccc2c(c1)CCC(=O)N2	-49.6	–
CCN1C(=O)c2ccccc2Sc2ccc(NC(=O)c3ccc(C)c(F)c3)cc21	-22.3	–
Cn1c(COc2ccccc2C(C)(C)C)nc2ccccc21	-26.8	–
COc1ccc(NC(=O)Cn2c(SCc3ccc(F)cc3)nc3cccnc32)cc1OC	-27.2	–
Cc1ccc(NS(=O)(=O)c2ccc(-c3cnc(C4CC4)o3)cc2)cc1N(C)C	-91.1	–
COC(=O)C1CCN(S(=O)(=O)c2ccc(N3CCCCS3(=O)=O)cc2)CC1	-35.7	–
COc1ccc(-c2cc(C(=O)N3CCN(c4ccccc4OC)CC3)c3cc(C(C)C)ccc3n2)cc1	-34.7	–
CCN(CC)S(=O)(=O)c1ccc2c(c1)N(CC(=O)N1CCN(c3cccc(C(F)(F)F)c3)CC1)C(=O)CO2	-9.43	–
O=S(=O)(NCc1ccc(F)cc1)c1ccc(N2CCCCS2(=O)=O)cc1	-83.7	–
O=C(CN1C(=O)C2(SCC(=O)N2c2cccc(Cl)c2)c2ccccc21)NCCc1ccccc1 (centres undefined)	-24.2	–
CC(C)c1ccc(Cc2cnc(NC(=O)c3ccc4c(c3)CC(c3ccccc3)OC4=O)s2)cc1 (centres undefined)	-64.6	–
Cc1ccc(Nc2cc(C)nc(-n3nc(C)cc3C)n2)cc1	8.96	–
CCN(CC)c1ccc(NC(=O)COCc2cc(-c3ccc4c(c3)OCO4)on2)c(C)c1	-33.1	–
Cn1c(=O)n(C)c2cc(NS(=O)(=O)c3ccc(F)cc3)ccc21	-4.9	–
COc1ccc(Cl)cc1Nc1sc(C(=O)c2ccccc2)c(N)c1C(=O)Nc1ccccc1	-4.99	–
CCOC(=O)c1cc(-c2ccccc2)n(CCC(=O)Nc2ccc(OC)c(Cl)c2)c1C	-18.6	–
COc1cc(CNc2ccc3[nH]c(=O)[nH]c3c2)cc(Br)c1OCc1ccc(F)cc1	-25	–
O=C(CCc1cn(Cc2ccc(F)cc2)c2ccccc12)NC1CCCCC1	-18.1	–
FC(F)(F)c1cccc(Nc2nc3nonc3nc2Nc2ccc(Cl)cc2)c1	-95.1	–

Compound	activity change, positive = activation [%]	Potency
Cc1ccc(C(=O)Nc2nc(-c3nnn(-c4cccc(Cl)c4C)c3C)ns2)cc1C	-64.7	–
Cc1csc2nc(COC(=O)c3ccccc3NC(=O)c3ccccc3Cl)cc(=O)n12	8.8	–
CCOc1ccc(S(=O)(=O)N(C(C)=O)c2ccc3oc(C)c(C(=O)OC)c3c2)cc1	-92.6	–
COc1cc(OC)c(OC)cc1/C=C/c1nc2cc3ccccc3cc2c(=O)n1-c1ccc(F)c(Cl)c1	-9.7	–
COc1ccc(-c2noc(N3CCC(C(=O)N4CCN(c5cccc(OC)c5)CC4)CC3)n2)cc1	-80.5	–
COCCNc1nc2c(c(=O)n(C)c(=O)n2C)n1Cc1c(F)cccc1Cl	-54.3	–
NC(=O)Nc1cc(-c2ccc(CN3CCOCC3)cc2)sc1C(N)=O	–	23.9 µM (active)
COC(=O)C1=C(C)NC(C)=C(C(=O)OCC(C)=O)C1c1ccccc1[N+](=O)[O-] (centres undefined)	43.9	–
Cc1ccc(CSC2=Nc3ccccc3C3=NC(CC(=O)NC4CCCCC4)C(=O)N23)cc1 (centres undefined)	26.1	–
COc1ccc(CCNC(=O)c2ccc3c(c2)CCN3S(=O)(=O)c2ccc(Cl)cc2)cc1	-16.4	–
Cc1ccc(Cl)cc1N1CCN(CCCNC(=O)C2COc3ccccc3C2)CC1 (centres undefined)	-45	–
COc1cccc(Cn2c(SCc3ccc(C(=O)N4CCC(C)CC4)cc3)nc3ccncc32)c1	-25.6	–
COc1ccc(N2CCN(C(=O)c3ccc4c(=O)n(CCc5ccc(OC)c(OC)c5)c(=O)[nH]c4c3)CC2)cc1	-61.7	–
CCc1ccccc1-n1c(SCC(=O)Nc2ccc(C)cc2)nc2n[nH]c(C)c2c1=N	-43.3	–
COc1cc(C2C(C(=O)Nc3ccccc3C)=C(C)Nc3nc(SCc4cc(C)ccc4C)nn32)ccc1O (centres undefined)	-41.1	–
CC(=O)N1CCCc2cc(S(=O)(=O)N3CCN(c4ccc(F)cc4)CC3)ccc21	-29.3	–
O=C(Nc1nc2cccc(-c3ccc(CN4CCS(=O)(=O)CC4)cc3)n2n1)C1CC1	–	8.49 µM (active)
CCCC(=O)Nc1nnc(SCc2cc(=O)c3ccc(C)cc3[nH]2)s1	-93.8	–
O=C(NC1CCCCC1)c1ccc(CSc2nc3cccnc3n2Cc2cccc(F)c2)cc1	-20.4	–
